Data on five compounds can be found in PubChem BioAssay.

Molecules are shown by their SMILES. Calls of active or inactive are those of the source.

Assay [1] in a line: small molecules captured by biotinylated probe aFSTL3 – biochemical, small-molecule microarray, fluorescence 635/667, stem cell growth factor project, primary screen (AID 1064).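 Further: measures binding of the biotinylated anti-FSTL3 antibody to printed compounds.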 As to conditions: higher = more signal.
Assay [2] is described as follows: binders from COS7 lysate, DM2A8 probe, primary screen, torsin A project, cell lysate, small-molecule microarray, fluorescence 635/667 (AID 1065). The following applies: higher = more signal, COS7 lysate expressing mutant human TOR1A.
The nature of assay [3]: small molecules captured by biotinylated probe aFGF2 – biochemical, small-molecule microarray, fluorescence 635/667, stem cell growth factor project, primary screen (AID 1067).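 Further: measures binding of biotinylated aFGF2 protein to printed compounds on slides; z-score merges feature fluorescence and signal-to-noise across triplicate slides.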 The following applies: higher = more signal.
A short description of assay [4]: small molecules captured by biotinylated probe aFGF10 – biochemical, small-molecule microarray, fluorescence 635/667, stem cell growth factor project, primary screen (AID 1071).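 Further: score merges 667 nm spot intensity and signal to noise from triplicate slides.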 As to conditions: higher = more signal.
The target in assay [5] is Neurogenic locus notch homolog protein 2 (Homo sapiens) (UniProt Q04721). Put plainly: small molecules binding Notch2 protein – biochemical, small-molecule microarray, 635 nm fluorescence, stem cell growth factors, primary screen (AID 1073). The following applies: higher = more signal.
Assay [6] addresses Pro-neuregulin-1, membrane-bound isoform (Homo sapiens) (UniProt Q02297). Put plainly: small molecules binding neuregulin-1 protein – biochemical, small-molecule microarray, fluorescence 635/667, psychiatric disease protein project, primary screen (AID 1075).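 Further: score combines 667 nm spot fluorescence with signal to noise.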 As to conditions: NRG1 binding, 635 nm fluorescence, higher = more signal.
The test system of assay [7] is Neuregulin-1 EGF-like domain. In words: small molecules binding NRG1 EGF domain – biochemical, small-molecule microarray, 635 nm fluorescence, primary screen (AID 1081).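 Further: binding of the protein to compounds printed on small-molecule microarray slides.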 The following applies: higher = more signal.
Assay [8] in a line: FRG1 expression reporter modulators in myotubes – cell-based, C2C12 myotubes, firefly/Renilla luciferase, luminescence, FRG1 inhibition for FSHD, primary screen (AID 1084). The following applies: FRG1 promoter luciferase, higher = more signal, called active from +8 up or from −8 down.
Assay [9] in a line: small molecules captured by biotinylated probe aFST – biochemical, small-molecule microarray, fluorescence 635/667, stem cell growth factor project, primary screen (AID 1086).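 Further: score merges 667 nm fluorescence with signal-to-noise of each printed compound spot.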 The following applies: higher = more signal.
Assay [10] in a line: binders of probe aHhip on microarray, primary screen, stem cell growth factor project, biochemical, small-molecule microarray, fluorescence 635/667 (AID 1087).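 Further: score merges spot fluorescence at 667nm with spot signal to noise ratio.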 The following applies: higher = more signal.
Assay [11] concerns PRMT1 (protein arginine N-methyltransferase 1). Put plainly: small molecules binding arginine methyltransferase PRMT1 – biochemical, small-molecule microarray, 635 nm fluorescence, primary screen (AID 1088).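 Further: binding of Prmt1 protein to compounds spotted on small-molecule microarray slides.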 The following applies: higher = more signal.
A short description of assay [12]: growth effects on S. cerevisiae YJM789 – YJM789 clinical isolate, OD600, 24 h, basal, primary screen (AID 1089).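 Further: growth of clinical yeast isolate S. cerevisiae YJM 789 seeded 1000 cells per well; test concentration not given here.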 The following applies: higher = more signal, called active from +8 up or from −8 down.
A short description of assay [13]: S. pombe growth modifiers, basal conditions – strain 972, OD600, 24 h, no modulator, primary screen (AID 1090).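 Further: basal condition with compound alone and no growth modifier present; test concentration not given here.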 As to conditions: S. pombe 972 growth, higher = more signal, called active from +8 up or from −8 down.
A short description of assay [14]: budding yeast growth modifiers under rapamycin – strain BY4716, OD600, 96 h, primary screen (AID 1091). Further: test concentration not given here. The following applies: S. cerevisiae BY4716 + rapamycin, higher = more signal, called active from +8 up or from −8 down.
The target in assay [15] is Torsin-1A-interacting protein 2 (Homo sapiens) (UniProt Q8NFQ8). Put plainly: small molecules binding lysate-expressed LULL1 – cell lysate, human LULL1 lysate, 635/667 nm fluorescence, primary screen (AID 1092).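 Further: score merges per-feature 667 nm fluorescence with signal-to-noise.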 The following applies: small-molecule microarray, hLULL1 lysate binding, 635 nm fluorescence; higher = more signal.
Assay [16] can be described thus: optical density change of DRC41 E. coli – strain DRC41, OD650, 24 h, E. coli filamentation project, primary screen (AID 1093).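 Further: MC1000 strain lacking acrAB efflux and sulA so SOS filamentation is blocked; test concentration not given here.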 As to conditions: E. coli DRC41 growth, higher = more signal, called active from +8 up or from −8 down.
Assay [17] in a line: probe aLefty2 binding to arrayed compounds – biochemical, biotinylated probe, 635/667 nm fluorescence, primary screen (AID 1094).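 Further: score merges spot fluorescence near 667 nm with spot signal-to-noise ratio.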 As to conditions: small-molecule microarray, higher = more signal.
Assay [18] concerns Noggin (protein binding on small-molecule microarray). In words: small molecules binding Noggin protein – biochemical, 635/667 nm fluorescence, primary screen (AID 1095).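 Further: score merges 667 nm feature fluorescence with signal to noise over triplicate slides.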 As to conditions: 635 nm fluorescence, higher = more signal.
The target in assay [19] is Neurogenic locus notch homolog protein 3 (Homo sapiens) (UniProt Q9UM47). In words: small molecules binding NOTCH3 protein – biochemical, 635/667 nm fluorescence, primary screen (AID 1096). As to conditions: small-molecule microarray, 635 nm fluorescence, higher = more signal.
The nature of assay [20]: probe aEGFR binding to arrayed compounds – biochemical, biotinylated probe, 635/667 nm fluorescence, primary screen (AID 1097).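 Further: probe is a biotinylated anti-EGFR antibody binding compounds printed on slides; score combines fluorescence near 667 nm and signal to noise of each spot.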 As to conditions: small-molecule microarray, higher = more signal.

Pro-neuregulin-1, membrane-bound isoform (Homo sapiens), sequence (Q02297 whole entry, looked up, the tested form may be a part, canonical isoform): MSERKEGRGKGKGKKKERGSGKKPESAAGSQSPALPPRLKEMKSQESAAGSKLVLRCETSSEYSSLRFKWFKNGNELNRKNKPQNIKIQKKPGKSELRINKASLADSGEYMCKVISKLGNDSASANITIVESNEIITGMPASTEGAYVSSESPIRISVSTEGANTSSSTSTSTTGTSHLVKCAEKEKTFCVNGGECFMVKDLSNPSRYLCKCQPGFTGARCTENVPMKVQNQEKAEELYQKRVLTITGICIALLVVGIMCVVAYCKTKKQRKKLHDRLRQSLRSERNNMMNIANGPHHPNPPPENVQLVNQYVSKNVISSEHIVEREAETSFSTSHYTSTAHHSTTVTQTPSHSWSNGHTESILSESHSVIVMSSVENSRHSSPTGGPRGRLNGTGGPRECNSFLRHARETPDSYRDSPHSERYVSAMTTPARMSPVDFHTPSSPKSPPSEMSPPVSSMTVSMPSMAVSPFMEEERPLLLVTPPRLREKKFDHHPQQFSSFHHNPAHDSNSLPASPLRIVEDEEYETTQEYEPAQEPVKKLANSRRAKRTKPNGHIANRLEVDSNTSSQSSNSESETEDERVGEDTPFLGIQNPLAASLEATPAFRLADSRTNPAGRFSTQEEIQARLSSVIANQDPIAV
Neurogenic locus notch homolog protein 2 (Homo sapiens), sequence (Q04721 whole entry, looked up, canonical isoform): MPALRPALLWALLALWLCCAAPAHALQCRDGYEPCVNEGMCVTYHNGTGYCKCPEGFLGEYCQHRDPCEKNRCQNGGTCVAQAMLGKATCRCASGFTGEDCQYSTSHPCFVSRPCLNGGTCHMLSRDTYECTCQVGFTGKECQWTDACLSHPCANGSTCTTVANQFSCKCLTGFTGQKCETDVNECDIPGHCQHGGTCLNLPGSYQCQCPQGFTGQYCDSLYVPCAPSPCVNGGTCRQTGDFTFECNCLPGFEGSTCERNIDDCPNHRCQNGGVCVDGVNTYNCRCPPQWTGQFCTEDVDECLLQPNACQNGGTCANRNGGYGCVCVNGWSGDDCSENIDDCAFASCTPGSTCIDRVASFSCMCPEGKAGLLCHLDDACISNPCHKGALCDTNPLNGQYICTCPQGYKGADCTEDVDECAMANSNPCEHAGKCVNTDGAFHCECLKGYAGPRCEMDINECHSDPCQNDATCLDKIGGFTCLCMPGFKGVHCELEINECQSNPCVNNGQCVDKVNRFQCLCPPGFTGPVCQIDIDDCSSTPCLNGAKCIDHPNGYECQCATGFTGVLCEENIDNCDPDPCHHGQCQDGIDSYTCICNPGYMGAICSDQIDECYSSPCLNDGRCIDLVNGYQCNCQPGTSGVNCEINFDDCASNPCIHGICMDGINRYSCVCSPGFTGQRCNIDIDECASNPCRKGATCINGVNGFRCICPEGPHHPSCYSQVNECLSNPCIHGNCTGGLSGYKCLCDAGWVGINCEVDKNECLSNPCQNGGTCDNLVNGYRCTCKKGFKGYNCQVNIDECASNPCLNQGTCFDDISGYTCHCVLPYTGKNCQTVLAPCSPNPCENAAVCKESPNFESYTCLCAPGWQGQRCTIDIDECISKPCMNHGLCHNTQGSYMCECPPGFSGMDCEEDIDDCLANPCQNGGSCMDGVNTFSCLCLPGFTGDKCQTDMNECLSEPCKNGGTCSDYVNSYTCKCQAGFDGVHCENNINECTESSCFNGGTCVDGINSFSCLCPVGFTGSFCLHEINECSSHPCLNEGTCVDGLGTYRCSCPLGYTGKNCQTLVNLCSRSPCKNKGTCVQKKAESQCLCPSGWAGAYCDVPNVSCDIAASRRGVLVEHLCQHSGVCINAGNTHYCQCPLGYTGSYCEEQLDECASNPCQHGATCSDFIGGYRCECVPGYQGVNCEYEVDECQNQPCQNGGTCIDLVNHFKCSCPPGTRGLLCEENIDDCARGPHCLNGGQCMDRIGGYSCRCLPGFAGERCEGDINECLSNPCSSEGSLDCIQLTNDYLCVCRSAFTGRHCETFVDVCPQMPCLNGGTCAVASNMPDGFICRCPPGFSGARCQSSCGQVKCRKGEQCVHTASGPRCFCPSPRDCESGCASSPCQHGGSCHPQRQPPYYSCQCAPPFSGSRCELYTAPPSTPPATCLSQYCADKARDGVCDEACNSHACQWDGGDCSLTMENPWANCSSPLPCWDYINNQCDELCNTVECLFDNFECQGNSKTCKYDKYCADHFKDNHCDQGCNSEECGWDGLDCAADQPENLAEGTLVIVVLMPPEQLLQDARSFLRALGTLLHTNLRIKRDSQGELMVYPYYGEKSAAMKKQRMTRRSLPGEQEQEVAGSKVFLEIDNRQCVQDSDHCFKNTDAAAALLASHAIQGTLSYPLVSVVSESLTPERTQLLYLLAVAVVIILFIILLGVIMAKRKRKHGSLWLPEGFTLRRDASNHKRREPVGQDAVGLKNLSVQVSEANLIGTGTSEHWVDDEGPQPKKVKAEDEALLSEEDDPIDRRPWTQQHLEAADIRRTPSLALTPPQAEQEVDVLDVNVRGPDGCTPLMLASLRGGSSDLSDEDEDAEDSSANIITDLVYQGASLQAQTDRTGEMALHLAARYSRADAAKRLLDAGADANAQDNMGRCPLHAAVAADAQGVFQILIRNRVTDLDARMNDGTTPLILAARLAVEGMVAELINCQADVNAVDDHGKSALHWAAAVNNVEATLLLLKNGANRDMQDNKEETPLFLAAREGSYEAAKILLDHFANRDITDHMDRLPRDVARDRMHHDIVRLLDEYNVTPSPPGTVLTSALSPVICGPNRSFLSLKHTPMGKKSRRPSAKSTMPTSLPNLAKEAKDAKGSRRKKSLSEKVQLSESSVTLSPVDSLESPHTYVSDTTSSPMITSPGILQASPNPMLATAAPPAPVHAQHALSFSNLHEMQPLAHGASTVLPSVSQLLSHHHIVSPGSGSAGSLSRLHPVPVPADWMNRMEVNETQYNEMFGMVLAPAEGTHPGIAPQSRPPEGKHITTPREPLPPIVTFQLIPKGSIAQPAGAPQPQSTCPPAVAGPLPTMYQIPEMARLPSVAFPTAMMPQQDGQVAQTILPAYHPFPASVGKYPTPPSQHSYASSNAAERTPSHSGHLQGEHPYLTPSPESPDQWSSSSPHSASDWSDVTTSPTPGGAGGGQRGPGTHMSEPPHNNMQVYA
Torsin-1A-interacting protein 2 (Homo sapiens), sequence (Q8NFQ8 whole entry, looked up): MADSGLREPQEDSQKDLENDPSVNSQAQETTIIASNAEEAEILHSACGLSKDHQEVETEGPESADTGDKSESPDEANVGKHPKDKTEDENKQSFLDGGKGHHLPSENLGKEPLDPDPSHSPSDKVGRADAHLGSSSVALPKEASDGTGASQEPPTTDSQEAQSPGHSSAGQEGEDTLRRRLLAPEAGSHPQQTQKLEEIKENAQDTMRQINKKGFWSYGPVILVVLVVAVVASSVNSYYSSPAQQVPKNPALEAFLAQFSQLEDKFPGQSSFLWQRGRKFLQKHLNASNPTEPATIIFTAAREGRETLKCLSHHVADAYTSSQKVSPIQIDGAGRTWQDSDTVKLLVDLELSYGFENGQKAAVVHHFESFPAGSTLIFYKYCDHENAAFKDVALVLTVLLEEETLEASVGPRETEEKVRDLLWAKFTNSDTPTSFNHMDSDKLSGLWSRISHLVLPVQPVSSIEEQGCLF

For `COCCCNC(=O)[C@]1(Cc2ccccc2CN=[N+]=[N-])N=C(c2ccc(OCCCO)cc2)O[C@@H]1c1ccccc1N=[N+]=[N-]`, the composite z-score in assay [1] was found to be 1.19; in [2], 0.694; in [3], 0.359; in assay [4] it was 0.425; in assay [5] it was 1.43; in [6] it was 0.527. Besides, the composite z-score turned out to be 1.11 in assay [7]; 0.762 in assay [9]; 0.0623 in assay [10]; 0.772 in assay [11]; 2.27 in assay [15]; 0.862 in [17]. Besides, the composite z-score in assay [18] is 0.0289; in [19], -0.217; in assay [20], 0.371. Further, the z-score is -0.881 (inactive) in [8]; -0.499 (inactive) in assay [12]; 1.07 (inactive) in [13]; 4.98 (inactive) in assay [14]; 1.11 (inactive) in assay [16].

Take `CC(=O)NCCCC[C@@H]1NC(=O)[C@H]2C[C@@H](C(=O)NCCCCCN)[C@@H](c3ccc(O)cc3)N2C1=O`: the composite z-score is 0.392 in [1]; 0.861 in [2]; 0.007 in [3]; 0.198 in assay [4]; 1 in assay [5]; 0.0529 in assay [6]. Also, the composite z-score was 1.2 in [7]; 0.418 in assay [9]; 0.141 in [10]; 1.07 in assay [11]; 2.05 in assay [15]; 0.0158 in assay [17]. In addition, the composite z-score in assay [18] was found to be 1.35; in assay [19], 0.284; in assay [20], 0.0209. The z-score in [8] was -0.248 (inactive); in assay [12], 0.447 (inactive); in assay [13], -0.121 (inactive); in [14], 1.01 (inactive); in assay [16] it was -0.475 (inactive).

As for `O=C1NC(=O)C2C1C=CC(C(O)c1ccc(F)cc1)N2Nc1ccc(Cl)cc1Cl` (stereo not given), the composite z-score in assay [1] is 0.848; in [2], -0.335; in [3], 0.103; in assay [4], 0.336; in assay [5], 0.916; in [6], 1.8. The composite z-score in [7] was 0.885; in assay [9], 0.0708; in assay [10], -0.374; in assay [11] it was 0.589; in assay [15] it was 3.02; in assay [17], 0.096. Moreover, the composite z-score was -0.749 in assay [18], 0.14 in assay [19] and -0.123 in assay [20]. Moreover, the z-score was -0.068 (inactive) in [8]; -25.3 (active) in assay [12]; -7.26 (inactive) in [13]; -0.0449 (inactive) in [14]; -1.3 (inactive) in [16].

In the case of `CCOC(=O)C[C@H]1[C@H](OC(=O)Cc2ccc3c(c2)OCO3)[C@@H](NC(=O)CC(C)C)c2cc(OCCCO)ccc2N1C(=O)c1ccc2ccccc2n1`, the composite z-score in assay [1] is -0.306; in assay [2] it was 1.01; in assay [3], 0.0435; in assay [4], 0.43; in assay [5], 0.834; in [6], 1.01. Further, the composite z-score in assay [7] is 0.518; in assay [9] it was 0.376; in assay [10] it was -0.344; in assay [11] it was 0.516; in assay [15], 0.452; in assay [17] it was -0.145. The composite z-score is 0.988 in [18], 0.647 in [19] and -0.178 in assay [20]. Moreover, the z-score in [8] was -3.21 (inactive); in [12], -0.0651 (inactive); in assay [13], -0.943 (inactive); in assay [14], -0.0443 (inactive); in assay [16] it was 0.431 (inactive).

Turning to `CN1C(=O)C2C=CC(C(O)c3ccc(I)cc3)N(N(c3ccccc3)c3ccccc3)C2C1=O` (stereo not given), the composite z-score is 0.75 in assay [1]; -0.272 in [2]; -0.0507 in [3]; -0.454 in assay [4]; 0.333 in [5]; 0.495 in [6]. Also, the composite z-score in assay [7] is -0.0493; in [9] it was 0.428; in [10], -0.176; in [11], 0.364; in assay [15], 0.155; in assay [17], 0.17. Also, the composite z-score in assay [18] was -0.569; in assay [19], -0.239; in assay [20], -0.0903. The z-score in assay [8] is 0.586 (inactive); in assay [12], 0.413 (inactive); in [13], 1.38 (inactive); in assay [14] it was 1.45 (inactive); in [16] it was -1.07 (inactive).
